Screening data (PubChem)
Rows were chosen to be rich in hits. Some 1% of all compounds tested hit in one or more screens of this group.
IP6K1 inh: inhibitors of human IP6K1; IP6K1 kinase, ADP-Glo luminescence, 2 h; stronger effect = lower value; AID 1645851; 140,000 tested, 0.81% active; activity change, % (series mostly up to about 58 µM); Q92551; in the data active = activity change below about -25%
Target sequence (Q92551 whole entry, looked up): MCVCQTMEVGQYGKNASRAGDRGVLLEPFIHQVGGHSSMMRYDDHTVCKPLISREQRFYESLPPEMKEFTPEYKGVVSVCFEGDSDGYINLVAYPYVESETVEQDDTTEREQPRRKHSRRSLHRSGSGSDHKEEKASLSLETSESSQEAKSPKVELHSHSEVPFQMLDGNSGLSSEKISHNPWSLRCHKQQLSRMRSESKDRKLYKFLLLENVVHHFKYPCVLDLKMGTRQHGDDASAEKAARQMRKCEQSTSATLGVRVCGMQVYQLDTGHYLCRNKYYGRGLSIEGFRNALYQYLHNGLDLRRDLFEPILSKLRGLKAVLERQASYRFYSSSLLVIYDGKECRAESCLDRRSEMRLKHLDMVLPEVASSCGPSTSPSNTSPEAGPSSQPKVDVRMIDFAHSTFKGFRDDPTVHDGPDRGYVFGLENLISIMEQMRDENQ
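ADP-Glo luminescence measures ADP made by human IP6K1 during a 2 h RT reaction with ATP/IP6 (mix at 1.3 mM/130 uM); top library doses 57.5 and 19.1 uM final.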
HEK293 viab: reduces viability of HEK-293 SNCA reporter cells | 150,000 tested, 0.12% active | AID 1671193 | HEK-293-SNCA-luc viability, GF-AFC fluorescence, 24 h | Potency, µM (highest dose often 57.1 µM), for the others: top-dose activity change, negative = cytotoxicity, most hits filed as cytotoxic;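 note: potency is the fitted concentration of half-maximal effect; 0% = DMSO-treated cells and -100% = medium-only wells without cells; nearly all actives have a fitted effect of over 30% in size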
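Cytotoxicity counterscreen: after 24 h compound treatment of genome-edited SNCA-luciferase HEK-293 cells, live-cell protease substrate GF-AFC read by fluorescence after 30 min; activity scaled between DMSO (0%) and medium-only (-100%), curves Hill-fitted.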
GPT2 inhibitor: GPT2 alanine aminotransferase inhibition. Recombinant GPT2, coupled pyruvate oxidase/HRP Amplex Red fluorescence. Potency, µM (series often up to 57.7 µM), for inactives: top-dose activity change, negative = inhibition, hits mostly inhibitors. 100,000 tested, 0.25% active. AID 1671188; note: potency is the fitted concentration of half-maximal effect; nearly all actives have a fitted effect of over 60% in size
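Inhibition is scored from Amplex Red fluorescence generated when pyruvate oxidase and HRP act on pyruvate released by GPT2. Reactions contain 10ng/uL enzyme, 250uM a-KG and 2mM L-alanine and run 30 min at room temperature.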
SNCA expr inh: reduces expression of the alpha-synuclein gene; HEK-293 SNCA-luciferase knock-in, luminescence, 24 h; Potency, µM (titrated, usually from 57.2 µM), without a hit: at the top dose activity change, negative = inhibition, usual class: inhibitors; 140,000 tested, 0.17% active; AID 1671194;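 note: potency is the fitted concentration of half-maximal effect; plate controls were DMSO cells for no effect and cell-free wells for full effect; nearly all actives have a fitted effect of over 45% in size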
IP6K1 inh cnf: human IP6K1 inhibition, confirmatory; 1,200 tested, 13% active; Potency, µM (series often up to 49 µM), for the others: at the top dose activity change, negative = inhibition, most hits filed as inhibitors; recombinant IP6K1 kinase, ADP-Glo luminescence, 2 h; shares compounds with IP6K1 inh; note: potency is the fitted concentration of half-maximal effect; nearly all actives have a fitted effect of over 65% in size
An asterisk follows results filed as active; i = inactive; u = inconclusive; x = not tested or not shown; [ ] = remark or other dose. Unless noted, calls come from the whole dose curve; as a rule, active = well fitted curve in the direction sought with a large enough effect; inconclusive = small, poorly fitted or top-dose-only effect, or another doubt; inactive = no such curve, though single readings can be large; an effect the other way counts as inactive or inconclusive. Unless noted, % is set by controls: 0 for no effect and ±100 for the full control effect.

SMILES	IP6K1 inh	HEK293 viab	GPT2 inhibitor	SNCA expr inh	IP6K1 inh cnf
Cc1ccc(Cl)cc1NC(=O)N1CCN(C)c2ncccc21	-6	4%	x	-23%	x
Cn1nnnc1SCCNCc1ccc(OCc2ccccc2Cl)cc1	6	-7%	x	57%	x
COc1ccc(N2CCN(C(=O)C3CCN(S(=O)(=O)c4cnc[nH]4)CC3)CC2)cc1	-29*	-9%	x	5%	13%
CN1CCN(c2ccnc(-c3cccc(NS(C)(=O)=O)c3)n2)CC1	x	6%	x	-5%	x
CCc1ocnc1C(=O)N1C[C@H]2OC(=O)N(CCCN3CCOCC3)[C@H]2C1	-72*	7%	2%	15%	-11%
CC(=O)N1CCOc2ccc(CCC(=O)NC(C)Cn3ccc(C)n3)cc2C1 (centres undefined)	17	2%[12.5 µM]	1%	20µM*	x
COCCN(C)C[C@@H]1CN(C(=O)c2c(-c3ccccc3)ccnc2C)C[C@@H]1CO	2	4%	-2%	8%	x
Cn1nnnc1Sc1ncnc2scc(-c3ccc(Br)cc3)c12	x	x	x	x	-9%
CCCCCNC(=O)c1nc2cccnc2n(CCCC)c1=O	22	-5%[87.6 µM]	u	1%[87.6 µM]	x
COCCN1C[C@H]2COc3ccccc3[C@H]2N(C(=O)COC)CCC1=O	-1	x	x	x	x
O=C(NC1CCCCC1)c1nc2sccn2c1-c1ccccc1	3	-8%[87.6 µM]	i	-1%[87.6 µM]	x
CN1CCN(c2cccc(Nc3nc4c(-c5ccc(S(C)(=O)=O)cc5)cccn4n3)c2)CC1	-11	22%	i	11%	1%
COc1ccc(-c2ccc(C(=O)N3CCCC3)c(Cl)c2)nn1	-69*	x	x	x	u
COc1ccc(C(=O)Nc2nc3c(s2)C[C@@H]2[C@](C)(CO)[C@H](O)CC[C@@]2(C)[C@@H]3CC(=O)N2CCC(C)CC2)cc1	-8	u	-4%	-34%	x
Cc1cccc(CNS(=O)(=O)c2csc(C(N)=O)c2)c1	-8	10%	x	u	x
O=c1cc(-c2ccc(O)cc2)oc2cc(O)cc(O)c12	x	-16%	i	-11%	1.5µM*
Cc1ccccc1CNC(=O)c1sc2ncnc(N(C)C3CCCCC3)c2c1C	-28*	-5%	x	3%	-17%
COc1cccc(-c2nc3cc(SC)ccc3cc2CN(C)Cc2ccno2)c1	-33*	-4%	-14%[11.5 µM]	8%	-11%
O=C(N[C@@H]1CN(Cc2ccccn2)CCC[C@H]1O)c1ccc(OCc2ccccc2)cc1	-33*	-15%[87.6 µM]	u	-16%[87.6 µM]	17%
CCOCCCNC(=O)C1CCCN(Cc2cccc(-c3cccs3)c2)C1 (centres undefined)	12	x	x	x	x
Cc1nc2cc(-c3cccc(F)c3)nn2c(C)c1CCC(=O)NC(C)c1ccccc1 (centres undefined)	-25*	u	x	u	1%
CCc1ccccc1Nc1nn2c(=O)c3ccc(C(=O)NCc4ccccc4Cl)cc3nc2s1	-26*	-19%	x	2%	1%
COc1ccc(S(=O)(=O)N(CC(=O)NC(C)c2ccccc2)c2ccc(C)cc2)cc1OC (centres undefined)	-33*	2%	x	6%	u
COc1ccc(-c2nnc(C[C@@H]3C[C@@H](C(C)C)[C@H](CO)C=C3C)o2)cc1	-2	u	-5%[88.5 µM]	-14%[87.6 µM]	x
CCOC(=O)C1c2c(OC)ccc3c2C(=CC(C)(C)CO3)CN1Cc1ccccc1 (centres undefined)	7	x	x	x	x
SMILES	IP6K1 inh	HEK293 viab	GPT2 inhibitor	SNCA expr inh	IP6K1 inh cnf
CC(C)CCNS(=O)(=O)c1ccc(N2CCCCS2(=O)=O)cc1	-30*	-2%	x	-16%	-16%
COC[C@@H]1CN(C(=O)CCc2ccccc2)C[C@H]1c1ccccn1	-2	3%	2%	-17%	x
Cc1ccc(NC(=O)C(NS(=O)(=O)c2ccc3c(c2)CCC(=O)N3)c2ccccc2)cc1C (centres undefined)	-32*	-4%	x	65%	-4%
Cn1cc(-c2ccc3nnc(Sc4ccc5ncccc5c4)n3n2)cn1	x	-5%	3%	20%	x
O=C1N(Cc2ccc(F)cc2)C[C@H]2CN(Cc3ccccn3)CCN12	-32*	1%[87.6 µM]	-8%[88.5 µM]	11%[87.6 µM]	u
CCN(C(=O)C(NS(=O)(=O)c1cccc2nsnc12)c1ccccc1)c1ccccc1 (centres undefined)	-28*	4%	x	-18%	-12%
Cc1ccc(CSc2oc(-c3ccco3)nc2S(=O)(=O)c2ccc(Br)cc2)cc1	-32*	u	x	-23%	-5%
CC(C)NC(=O)N1CC[C@H](N=C2Nc3cc(F)ccc3N(CC(F)F)c3ccc(Cl)cc32)C1	-5	6%[12.5 µM]	i	x	-6%[13.7 µM]
Clc1ccc(-c2cc3c(cn2)CN(Cc2ccncc2)CCN3)cc1	-27*	-2%[87.6 µM]	-28%[88.5 µM]	-20%[87.6 µM]	-1%
NCCC(=O)N1CCC(n2nccc2NC(=O)Nc2cccc(F)c2)CC1	-30*	1%	i[11.5 µM]	2%	16%
O=C(COc1ccc(Cl)cc1)N1CCC(c2n[nH]c(=O)n2Cc2ccc(F)cc2)CC1	-10	-1%	i	22%	x
COc1cccc(NC(=O)CSc2ncc(S(=O)(=O)c3ccc(C)c(C)c3)c(=O)[nH]2)c1	-29*	15%	x	u	u
O=c1cc(N2CCOCC2)oc2c(-c3ccc(F)cc3)nccc12	-6	-3%[87.6 µM]	2%[88.5 µM]	-13%[87.6 µM]	x
C[C@]12CCC(=O)C=C1CCC[C@@H]2OCc1ccccc1	22	x	x	x	x
Cc1ccc(NC(=O)Cn2ncn3c(cc4ccccc43)c2=O)cc1F	-1	2%	x	6%	x
COc1ccccc1NC(=O)c1cc(S(=O)(=O)N2CCN(c3ccccc3Cl)CC2)ccc1F	-11	6%	x	-2%	x
Cc1nn2c(c1-c1ccccc1Oc1ccccc1)N(Cc1ccc(C(=O)O)cc1)CCC2	5	u	4%[88.5 µM]	u	x
CN(C)CCNC(=O)c1nc2nc(-c3ccccc3)c(-c3ccc(Cl)cc3)cc2n1C	-4	u	-4%[88.5 µM]	u	x
COc1ccc(CN2CCCn3nc(C)c(-c4ccccc4Oc4ccccc4)c32)cc1O	4	u	i	6.3µM*	x
CC(C)CNC(=O)c1ccnc(-c2nnc3ccc(Nc4ccccc4)nn23)c1	-28*	-11%[87.6 µM]	-28%[88.5 µM]	-2%[87.6 µM]	u
COc1ccc(CC(=O)N2CCCN(c3ccc4nnc(-c5ccccc5)n4n3)CC2)cc1	10	x	x	x	x
COc1ccc(OC)c([C@@H]2Nc3ccc(C(=O)O)cc3[C@@H]3C=CC[C@@H]32)c1	-27*	5%	x	16%	u
COc1cc2c(cc1-c1ccco1)OCC(C)(C)CC2CO (centres undefined)	2	x	x	x	x
O=C(Cc1c[nH]c2ncc(-c3ccc(F)cc3)cc12)N1CCOCC1	-21	-2%[87.6 µM]	2%[88.5 µM]	1%[87.6 µM]	x
CC(C)CN(CCNC(=O)c1cn(C)c2ccc(S(=O)(=O)N3CCOCC3)cc2c1=O)CC(C)C	11	-10%	x	-24%	x
O=C(Nc1ccc(Cl)cc1Cl)c1cn2c(n1)CN(C(=O)c1ccccc1F)CC2	-2	-15%	u	u	x
